Inconclusive results are not listed. Entries that show only a call come without a potency. Values without a mark were called inactive. The source made the active and inactive calls. Calls follow the shape of the dose curve; as a rule, active = well fitted inhibition curve with a large enough effect; inconclusive = small, poorly fitted or top-dose-only effect; inactive = flat fitted curve, though single readings scatter.
Columns and labels:
N140 = assay: qHTS profiling for inhibitors of Plasmodium falciparum proliferation (AID 504749); also: potency is read from the fitted curve at half-maximal effect; conditions: P. falciparum in erythrocytes, SYBR Green DNA, 72 h; series mostly up to 28.7 µM
In short: (§1)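 In a 72 h erythrocytic culture (37 C, humidified, 5% CO2) at 2.5% hematocrit and 0.3% starting parasitemia, compounds were tested; SYBR Green I in detergent lysis buffer stained parasite DNA overnight.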

P93_24 = assay: as above; conditions: P. falciparum in erythrocytes, SYBR Green DNA, 72 h; series mostly up to 28.7 µM
In short: as §1

P94_40 = assay: as above; conditions: P. falciparum in erythrocytes, SYBR Green DNA, 72 h; series mostly up to 28.7 µM
In short: as §1

PAD = assay: as above; conditions: P. falciparum in erythrocytes, SYBR Green DNA, 72 h; series mostly up to 28.7 µM
In short: as §1

PC15 = assay: as above; conditions: P. falciparum in erythrocytes, SYBR Green DNA, 72 h; series mostly up to 28.7 µM
In short: as §1

PC26 = assay: as above; conditions: P. falciparum in erythrocytes, SYBR Green DNA, 72 h; series mostly up to 28.7 µM
In short: as §1

PC49 = assay: as above; conditions: P. falciparum in erythrocytes, SYBR Green DNA, 72 h; series mostly up to 28.7 µM
In short: as §1

SC27B = assay: as above; conditions: P. falciparum in erythrocytes, SYBR Green DNA, 72 h; series mostly up to 28.7 µM
In short: as §1

TAB109 = assay: as above; conditions: P. falciparum in erythrocytes, SYBR Green DNA, 72 h; series mostly up to 28.7 µM
In short: as §1

TAB165 = assay: as above; conditions: P. falciparum in erythrocytes, SYBR Green DNA, 72 h; series mostly up to 28.7 µM
In short: as §1

W2 = assay: as above; conditions: P. falciparum in erythrocytes, SYBR Green DNA, 72 h; series mostly up to 28.7 µM
In short: as §1

CRL-7250 [1] = assay: Cytotoxic Profiling of Annotated Libraries Using Quantitative High-Throughput Screening (AID 1296008); conditions: Five cell lines viability, CellTiter-Glo ATP luminescence, 48-72 h; max response: stronger effect = lower value
In short: (§2)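 Cytotoxicity was measured as CellTiter-Glo ATP luminescence, read after 10 min at room temperature. Compound treatment of the cells lasted 48 or 72 hr at 37 degrees Celsius in a qHTS format.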

HaCat [2] = assay: as above; conditions: Five cell lines viability, CellTiter-Glo ATP luminescence, 48-72 h; max response: stronger effect = lower value
In short: as §2

KB-3-1 = assay: as above; conditions: Five cell lines viability, CellTiter-Glo ATP luminescence, 48-72 h; max response: stronger effect = lower value
In short: as §2

NIH3T3 = assay: as above; conditions: Five cell lines viability, CellTiter-Glo ATP luminescence, 48-72 h; max response: stronger effect = lower value
In short: as §2

HACAT [3] = assay: qHTS assay to identify novel small-molecules to repurpose for Merkel cell carcinoma treatment (AID 1296009); conditions: MCC and control cell lines, CellTiter-Glo viability, 72 h; at 44.8 µM (top of the series) unless noted
In short: (§3)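 Cell viability measured by CellTiter-Glo following 72 hr compound treatment at 37 degree celsius, with NPC and MIPE libraries tested in 8- and 11-point concentration series.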

TAB113 = assay: qHTS profiling for inhibitors of Plasmodium falciparum proliferation (AID 504749); also: potency is read from the fitted curve at half-maximal effect; conditions: P. falciparum in erythrocytes, SYBR Green DNA, 72 h; series mostly up to 28.7 µM
In short: as §1

HEK293T = assay: qHTS assay to identify novel small-molecules to repurpose for Merkel cell carcinoma treatment (AID 1296009); conditions: MCC and control cell lines, CellTiter-Glo viability, 72 h; at 44.8 µM (top of the series)
In short: as §3

CRL-7250 [4] = assay: as above; conditions: MCC and control cell lines, CellTiter-Glo viability, 72 h; at 44.8 µM (top of the series) unless noted
In short: as §3
Also: nearly all actives have a fitted effect of over 60% in size.

CCN(CC)C(C)C(=O)c1ccccc1 (stereo not given)
Potency (N140): inactive | Potency (P93_24): inactive | Potency (P94_40): inactive | Potency (PAD): inactive | Potency (PC15): inactive | Potency (PC26): inactive | Potency (PC49): inactive | Potency (SC27B): inactive | Potency (TAB109): inactive | Potency (TAB165): inactive | Potency (W2): inactive | max response (CRL-7250 [1]): -0.537% | outcome (HaCat [2]): inactive | max response (KB-3-1): -1.49% | max response (NIH3T3): -1.81% | outcome (HACAT [3]): inactive

COP(=O)(OC)C(O)C(Cl)(Cl)Cl (stereo not given)
Potency (N140): inactive | Potency (P93_24): inactive | Potency (P94_40): inactive | Potency (PAD): inactive | Potency (PC15): inactive | Potency (PC26): inactive | Potency (PC49): inactive | Potency (SC27B): inactive | Potency (TAB109): inactive | Potency (TAB113): inactive | Potency (TAB165): inactive | Potency (W2): 4.26 µM (active) | max response (CRL-7250 [1]): 3.85% | outcome (HaCat [2]): inactive | max response (KB-3-1): -12.2% | outcome (NIH3T3): inactive | outcome (HACAT [3]): inactive | outcome (HEK293T): inactive

O=C(CCCN1CCC(n2c(=O)[nH]c3ccccc32)CC1)c1ccc(F)cc1
Potency (N140): 0.891 µM (active) | Potency (P93_24): 0.891 µM (active) | Potency (P94_40): 0.891 µM (active) | Potency (PAD): 1.12 µM (active) | Potency (PC15): 1.26 µM (active) | Potency (PC26): 2.56 µM (active) | Potency (PC49): 2.82 µM (active) | Potency (SC27B): 2 µM (active) | Potency (TAB109): 1 µM (active) | Potency (TAB113): 1.26 µM (active) | Potency (TAB165): 1 µM (active) | Potency (W2): 0.642 µM (active) | max response (CRL-7250 [1]): -0.196% | outcome (HaCat [2]): inactive | max response (KB-3-1): -5.74% | max response (NIH3T3): 0.676% | outcome (HACAT [3]): inactive

CN1CCc2cc(Cl)c(O)cc2[C@H]2c3ccccc3CC[C@@H]21
Potency (PAD): inactive | Potency (PC15): inactive | Potency (PC49): inactive | Potency (TAB113): inactive | Potency (W2): 4.78 µM (active) | max response (CRL-7250 [1]): -3.76% | outcome (HaCat [2]): inactive | max response (KB-3-1): 18% | max response (NIH3T3): -2.57% | outcome (HACAT [3]): inactive

Nc1ccc(N)cc1
Potency (PC49): inactive | Potency (W2): 3.79 µM (active) | max response (CRL-7250 [1]): -4.93% | outcome (HaCat [2]): inactive | max response (KB-3-1): -3.68% | max response (NIH3T3): -12% | outcome (HACAT [3]): inactive

CN(C)CCc1c[nH]c2cccc(O)c12
outcome (CRL-7250 [1]): inactive | outcome (HaCat [2]): inactive | max response (KB-3-1): -8.17% | max response (NIH3T3): 2.31% | outcome (CRL-7250 [4]): inactive [at 92 µM] | outcome (HACAT [3]): inactive [at 92 µM]

C=CCN1CC[C@]23CCCC[C@H]2[C@H]1Cc1ccc(O)cc13
max response (CRL-7250 [1]): 1.58% | outcome (HaCat [2]): inactive | max response (KB-3-1): 20.9% | max response (NIH3T3): -4.67% | outcome (HACAT [3]): inactive

CCCOC(=O)Cc1ccc(OCC(=O)N(CC)CC)c(OC)c1
max response (CRL-7250 [1]): -7.4% | max response (HaCat [2]): -1.71% | max response (KB-3-1): -8.87% | max response (NIH3T3): -20.5%

O=C(NC(=O)c1c(F)cccc1F)Nc1cc(Cl)c(OC(F)(F)C(F)C(F)(F)F)cc1Cl (stereo not given)
Potency (P93_24): 8.91 µM (active) | Potency (P94_40): 12.6 µM (active) | Potency (PC15): inactive | Potency (PC26): inactive | Potency (TAB113): 11.2 µM (active) | outcome (CRL-7250 [1]): inactive | outcome (HaCat [2]): inactive | max response (KB-3-1): 8.21% | max response (NIH3T3): -16.1% | outcome (CRL-7250 [4]): inactive | outcome (HACAT [3]): inactive

C[C@H]1C(=O)O[C@@H]2CCN3CC=C(COC(=O)[C@](C)(O)[C@]1(C)O)[C@H]23
Potency (N140): inactive | Potency (P93_24): inactive | Potency (P94_40): inactive | Potency (PAD): inactive | Potency (PC15): inactive | Potency (PC26): inactive | Potency (PC49): inactive | Potency (SC27B): inactive | Potency (TAB113): inactive | Potency (TAB165): inactive | Potency (W2): inactive | max response (CRL-7250 [1]): -23.7% | outcome (HaCat [2]): inactive | max response (KB-3-1): -11.3% | max response (NIH3T3): -4.3% | outcome (HACAT [3]): inactive

CC[C@H]1C[C@@H]2C[C@H]3c4[nH]c5ccc(OC)cc5c4CCN(C2)[C@@H]13
max response (CRL-7250 [1]): 1.28% | max response (HaCat [2]): -4.77% | max response (KB-3-1): -8.79% | max response (NIH3T3): -11.9%

CCC1(c2ccccc2)CCC(=O)NC1=O (stereo not given)
Potency (N140): inactive | Potency (P94_40): inactive | Potency (PAD): inactive | Potency (PC15): inactive | Potency (PC26): inactive | Potency (PC49): inactive | Potency (SC27B): inactive | Potency (TAB109): inactive | Potency (TAB113): inactive | Potency (TAB165): inactive | outcome (CRL-7250 [1]): inactive | max response (HaCat [2]): -1.76% | max response (KB-3-1): -6.95% | max response (NIH3T3): 4.7% | outcome (CRL-7250 [4]): inactive

CC(C)=C[C@@H]1[C@@H](C(=O)OCc2coc(Cc3ccccc3)c2)C1(C)C
max response (CRL-7250 [1]): 2.34% | outcome (HaCat [2]): inactive | max response (KB-3-1): 6.83% | max response (NIH3T3): -1.15% | outcome (HACAT [3]): inactive

CN1C[C@@H](NS(=O)(=O)N(C)C)C[C@@H]2c3cccc4c3c(cn4C)C[C@H]21
Potency (N140): inactive | Potency (PAD): inactive | Potency (PC15): inactive | Potency (PC26): inactive | Potency (PC49): inactive | Potency (SC27B): inactive | Potency (TAB113): inactive | outcome (CRL-7250 [1]): inactive | outcome (HaCat [2]): inactive | max response (KB-3-1): -6.93% | max response (NIH3T3): -4.54% | outcome (CRL-7250 [4]): inactive | outcome (HACAT [3]): inactive

C=CCOC(Cn1ccnc1)c1ccc(Cl)cc1Cl (stereo not given)
Potency (N140): 5.62 µM (active) | Potency (P93_24): 3.98 µM (active) | Potency (P94_40): 10 µM (active) | Potency (PAD): 8.91 µM (active) | Potency (PC15): 8.91 µM (active) | Potency (PC26): 7.57 µM (active) | Potency (SC27B): 10 µM (active) | Potency (TAB109): 7.94 µM (active) | Potency (TAB113): 8.91 µM (active) | Potency (TAB165): 3.16 µM (active) | Potency (W2): 4.26 µM (active) | max response (CRL-7250 [1]): -16.8% | outcome (HaCat [2]): inactive | max response (KB-3-1): 2.22% | max response (NIH3T3): -13% | outcome (HACAT [3]): inactive

CC[C@H]1C[C@H]2[C@@H]3CCC4=CC(=O)CC[C@@H]4[C@H]3CC[C@]2(C)[C@H]1O
max response (CRL-7250 [1]): -11.6% | max response (HaCat [2]): 2.56% | outcome (KB-3-1): inactive | max response (NIH3T3): -0.575%

CCc1cc(OC)c(C[C@H](C)N)cc1OC
max response (CRL-7250 [1]): -4.69% | max response (HaCat [2]): 0.504% | max response (KB-3-1): -8.43% | max response (NIH3T3): -16.2%

COc1cc(C[C@@H](C)N)c(OC)cc1Br
max response (CRL-7250 [1]): 2.12% | max response (HaCat [2]): -1.26% | max response (KB-3-1): -0.0524% | max response (NIH3T3): -1.11%
